# Screening data from PubChem BioAssay.
# Sfp PPTase inh: qHTS Assay for Inhibitors of Bacillus subtilis Sfp phosphopantetheinyl transferase (PPTase); 3.5% of 310,000 active; AID 1490, 2009; 4'-phosphopantetheinyl transferase ffp (Bacillus subtilis), Q9F4F7; Potency, µM, usual class: inhibitors; Biochemical Sfp PPTase activity, qHTS;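 also: the enzyme is Sfp with the accession as filed and its product quenches rhodamine fluorescence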
#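 Fluorescence-quenching assay: 15 nM Sfp-PPTase preincubated 15 min at room temperature with compound, then 5 uM rhodamine-CoA and 12.5 uM BHQ-2-labelled YbbR peptide added. Fluorescence (ex 525/em 598 nm) read at start and after 30 min; difference gives rate.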
# PLK1 PBD inh: qHTS for Inhibitors of PLK1-PDB (polo-like kinase 1 - polo-box domain): Primary Screen | Serine/threonine-protein kinase PLK1 (Homo sapiens), P53350 | Plk1 PBD binding of FITC phosphopeptide, fluorescence polarization | Potency, µM, usual class: inhibitors | 2.8% of 360,000 active; also: series mostly up to about 57 µM; nearly all actives have a fitted effect of over 65% in size
# JMJD2A Tudor inh: qHTS Assay for Inhibitors of JMJD2A-Tudor Domain; Lysine-specific demethylase 4A (Homo sapiens), O75164; AlphaScreen JMJD2A-Tudor / H3K4me3 peptide binding; Potency, µM (top dose mostly 114 µM), actives largely listed as inhibitors; 4.4% of 390,000 active; AID 504339, 2011; also: nearly all actives have a fitted effect of over 50% in size
# BAZ2B block: qHTS Assay for Inhibitors of BAZ2B | AlphaScreen BAZ2B-H3K14Ac peptide displacement | 4.4% of 360,000 active | Potency, µM (top dose mostly 114 µM), most hits filed as inhibitors; also: nearly all actives have a fitted effect of over 60% in size
#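 BAZ2B (50 nM) with biotin-H3(5-23)K14Ac peptide (50 nM) in PBS pH 7.4, 0.01% Tween-20, preformed 30 min, then compound 30 min at room temperature; top concentration 110uM. AlphaScreen streptavidin donor/nickel chelate acceptor beads (10 ug/mL final), 20 min dark, signal read.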
# HP1b binding inh: HTS for Inhibitors of HP1-beta Chromodomain Interactions with Methylated Histone Tails. AlphaScreen HP1-beta / biotin-H3K9me3 peptide binding. Chromobox protein homolog 1 (Homo sapiens), P83916. Potency, µM (highest dose often 114 µM), most hits filed as inhibitors. 0.56% of 390,000 active; also: nearly all actives have a fitted effect of over 70% in size
# Target sequence (P83916 whole entry, looked up): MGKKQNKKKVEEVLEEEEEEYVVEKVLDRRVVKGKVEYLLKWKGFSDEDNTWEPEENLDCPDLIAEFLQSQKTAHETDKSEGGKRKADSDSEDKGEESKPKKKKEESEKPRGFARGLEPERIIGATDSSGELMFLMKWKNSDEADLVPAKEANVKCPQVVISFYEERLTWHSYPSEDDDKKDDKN
#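 Compound inhibition of the preformed complex between 50 nM HP1-beta and 50 nM biotinylated H3K9me3 peptide was read by AlphaScreen. Buffer was PBS pH 7.4 with 0.01% Tween-20. Incubations ran 30 min at room temperature, with 10 ug/mL donor/acceptor beads.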
# G9a block: qHTS Assay for Inhibitors of Histone Lysine Methyltransferase G9a | G9a H3K9 monomethylation, AlphaScreen, 2 h | Potency, µM (titrated, usually from 102 µM), hits mostly inhibitors | 8.8% of 350,000 active | AID 504332, 2011; also: nearly all actives have a fitted effect of over 75% in size
# Target sequence (Q96KQ7 913-1193 limits assumed): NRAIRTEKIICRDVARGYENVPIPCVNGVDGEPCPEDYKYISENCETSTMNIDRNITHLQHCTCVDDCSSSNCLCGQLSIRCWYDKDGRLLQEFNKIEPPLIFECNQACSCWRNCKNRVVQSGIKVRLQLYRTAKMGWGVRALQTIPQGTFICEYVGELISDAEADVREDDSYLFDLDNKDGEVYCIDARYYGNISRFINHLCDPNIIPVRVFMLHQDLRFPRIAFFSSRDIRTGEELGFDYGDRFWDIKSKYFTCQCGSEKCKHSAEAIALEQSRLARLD
#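 Compounds were preincubated with 20 nM G9a for 15 min, after which biotinylated H3K9 peptide (500 nM) and SAM (20 uM) started a 2 h room-temperature reaction. Monomethylated product was quantified by antibody-based AlphaScreen chemiluminescence.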
# Hits are given with their value; n = inactive; u = inconclusive; x = not tested or not shown; ! = a repeat was not active; [ ] = remark or other dose. Most compounds without a hit are left out; they make up all but 12% or so of the library. Calls follow the shape of the dose curve; as a rule, active = well fitted curve in the direction sought with a large enough effect; inconclusive = small, poorly fitted or top-dose-only effect, or another doubt; inactive = no such curve, though single readings can be large; an effect the other way counts as inactive or inconclusive.
SMILES,Sfp PPTase inh,PLK1 PBD inh,JMJD2A Tudor inh,BAZ2B block,HP1b binding inh,G9a block
O=C1C(Cl)=C(Cl)C(=O)C(Cl)=C1Cl,n,x,x,x,x,u
CCc1ccc(N2NC(=O)/C(=C/C=C/c3ccco3)C2=O)cc1,n,n,u,u,n,8.9µM
NS(=O)(=O)c1ccc(-c2ccc(C=C3C(=O)NC(=S)NC3=O)o2)cc1,13µM,x,x,50µM,x,2.5µM
N#CC1(c2ccccc2)CCN(C2CC(=O)N(c3ccc4c(c3)OCO4)C2=O)CC1 (configuration not stated),u,n,n,n,n,22µM
CC(=O)O[C@H]1C2[C@@H](OC(=O)Cc3ccccc3)[C@@H](C)C[C@]2(OC(C)=O)C(=O)/C(C)=C/[C@@H]2[C@H](CC[C@@]13CO3)C2(C)C (some centres not stated),n,x,x,x,x,x
COc1ccc(C2C(C#N)=C(N)Oc3c2c(=O)oc2ccccc32)cc1Cn1cc([N+](=O)[O-])cn1 (configuration not stated),n,n,n,n,n,n
CCOc1ccc(/C=C2/C(=O)NC(=O)N(CCc3ccc(F)cc3)C2=O)cc1,u,2.7µM,n,n,n,u
CC[C@@H]1[C@@H]2C[C@H]3[C@H]4N(C)c5ccccc5[C@@]45C[C@@H]([C@@H]2[C@@H]5O)N3[C@H]1O,n,x,x,x,x,n[21.5 µM]
O=C1CCC[C@H]2[C@H]3CCCN4CCCC(=CN12)[C@@H]34,n,x,x,x,x,x
c1cc(CNCCc2ccc3c(c2)OCO3)ccn1,n,n,8.9µM,56µM,u,n[0.501 µM]
NC(=S)/N=C/c1c(O)[nH]c(=O)[nH]c1=O,n,n,n,n,n,79µM
CN(C[C@H](Cc1ccccc1)N(C[C@H](Cc1ccccc1)N(CCC(C)(C)C)N=O)N=O)N=O,n,n,u,u,n,n[12.7 µM]
COc1ccc(Nc2cc(C)c3cc(NC(=O)c4ccccc4Cl)ccc3n2)cc1,x,x,u,n,n,u
Ic1ccccc1CN[C@@H]1C2CCN(CC2)[C@@H]1C(c1ccccc1)c1ccccc1,x,n,18µM,40µM,u,1.6µM
CC(C)(O)[C@@H]1[C@H]2OC(=O)[C@@H]1[C@]1(O)C[C@H]3O[C@]34C(=O)O[C@H]2[C@@]14C (tested in a mixture with another compound),n,x,x,x,x,x
COc1cccc(CNC(=O)c2cccc(S(=O)(=O)N3CCN(C)CC3)c2)c1,n,n,n,n,n,40µM
COc1ccc(CNC(=O)Cn2c(=O)oc3cc(S(=O)(=O)N4CCCC4)ccc32)cc1,n,n,n,n,n,n
CC(C)(C)OC(=O)N1CC[C@H]1COc1cnc[c]([Sn]([CH3])([CH3])[CH3])c1,n,x,x,x,x,n[12.7 µM]
CCN(CC)/[N+]([O-])=N/O,n,x,x,x,x,n[2.33 µM]
Fc1ccccc1N1CCN(Cc2ccc3c(c2)OCO3)CC1,u,n,3.5µM,35µM,u,7.9µM
COc1ccc(NC(=S)NC(NC(=O)CF)C(Cl)(Cl)Cl)cc1[N+](=O)[O-] (configuration not stated),n,30µM,u,u,u,22µM
COc1ccc(CCN)cc1OC,n,n,n,n,n,n
C[C@H](N)Cc1ccccc1,n,x,x,x,x,n[12.7 µM]
CCCCn1c(-c2ccoc2C)n[nH]c1=S,n,n,7.9µM,n,n,4µM
CCc1ccc(-n2c(O)c(/C=N/NC(=O)c3ccncc3)c(=O)[nH]c2=O)cc1,n,n,u,56µM,n,n
SMILES,Sfp PPTase inh,PLK1 PBD inh,JMJD2A Tudor inh,BAZ2B block,HP1b binding inh,G9a block
CCOc1ccc(Cc2c(O)[nH]c(=O)[nH]c2=O)cc1,20µM,n,n,n,n,u
Cc1csc(B(O)O)c1,n,x,n,x,n,x
Nc1c(Br)cc(Br)cc1CNC1CCC(O)CC1 (configuration not stated),n,n,n,n,n,n[12.7 µM]
Nc1ccc2nonc2c1[N+](=O)[O-],n,19µM,n,n,n,u
C/C(CC(c1ccccc1)c1c(O)c2ccccc2oc1=O)=N\NC(N)=S (configuration not stated),u,n,1.3µM,n,n,u
N#Cc1cc2c(nc1SCC(=O)Nc1ccc(F)c(Cl)c1)C1CCN2CC1,x,x,n,n,n,n
CCN(CC)C(=O)c1ccc2c(c1)C1C(Cl)C(Sc3ccccc3[N+](=O)[O-])CC1C(C(=O)O)N2 (configuration not stated),45µM,6.7µM,u,20µM,11µM,7.9µM
CCNC(=O)[C@H]1O[C@@H](n2cnc3c(N)ncnc32)[C@H](O)[C@H]1O,x,x,x,x,x,n[12.7 µM]
O=[N+]([O-])C(Br)(CO)CO,8.9µM,x,x,x,x,1.8µM
O=C(Nc1ccc(F)c([N+](=O)[O-])c1)c1cccn(Cc2ccccc2)c1=O,x,x,n,n,n,n
CC(C)Oc1ccc(Cc2c(O)[nH]c(=O)[nH]c2=O)cc1,n,n,n,n,n,n
